# KB-V1 MDR tox: kills drug-selected multidrug resistant KB-V1 cells | 400,000 tested, 3.4% active | KB-V1 MDR cells viability, CellTiter-Glo, 72 h | Potency, µM (titrated, usually from 46.1 µM), most hits filed as cytotoxic; note: nearly all actives have a fitted effect of over 60% in size
#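 qHTS viability screen in drug-selected KB-V1 MDR cells: 72 h compound treatment at 37 degrees C, ATP luminescence end point.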
# KB-3-1 cytotox: kills parental KB-3-1 adenocarcinoma cells; KB-3-1 viability, CellTiter-Glo ATP luminescence, 72 h; Potency, µM (series often up to 46.1 µM), most hits filed as cytotoxic; 400,000 tested, 1.4% active; note: nearly all actives have a fitted effect of over 60% in size
#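 Viability of parental KB-3-1 cells, measured by CellTiter-Glo luminescence, followed a 72 h incubation at 37 °C with pinned compounds in phenol-red-free DMEM containing 10% FBS.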
# SW480 rereplic: DNA re-replication induction in SW480 cells. SW480 DNA re-replication, Hoechst DNA content imaging, 48 h. Potency, µM (doses to about 46.1 µM), hits mostly activators. 340,000 tested, 1.8% active. AID 624297; note: nearly all actives have a fitted effect of over 55% in size
#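 Image-based DNA-content assay: after two days of treatment, nuclei were labelled with the DNA dye Hoechst and imaged, and hits were compounds raising the count of nuclei showing high fluorescence intensity.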
# MCF10A rereplic: induces DNA re-replication in MCF 10a normal breast cells | MCF 10A DNA re-replication, Hoechst nuclear intensity, 48 h | Potency, µM (series often up to 46.1 µM), usual class: activators | 350,000 tested, 2.9% active | AID 624296; note: nearly all actives have a fitted effect of over 50% in size
# HT1080 IDH1KD tx: HT-1080 IDH1 knockdown cell toxicity (counter line); HT-1080 IDH1 knockdown viability, ATP luminescence, 48 h; Potency, µM (series often up to 46.1 µM), usual class: cytotoxic; 360,000 tested, 2% active
#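 Assay cells: HT-1080 with IDH1 knockdown, 750 per well, RPMI/5% FBS. Exposure: 48 h at 37 °C following 2 h pre-incubation. Read: CellTiter-Glo luminescence; fitted concentration-response, curve class assigned.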
# HT1080-NT tox: kills 2HG-producing HT-1080-NT fibrosarcoma cells; HT-1080-NT fibrosarcoma viability, CellTiter-Glo ATP luminescence, 48 h; Potency, µM (doses to about 46.1 µM), actives largely listed as cytotoxic; 360,000 tested, 1.6% active; AID 686970;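 note: NT is the 2HG producing partner of a matched IDH1 knockdown line; nearly all actives have a fitted effect of over 55% in size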
#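 A 48-hour cytotoxicity screen used HT-1080-NT cells plated 2 hours before compound delivery. ATP-based CellTiter-Glo luminescence measured viability, normalized to DMSO and no-cell controls.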
# Numbers stand for hits; n = inactive; u = inconclusive; x = no result given; [ ] = remark or other dose. Shown are actives, neighbours in structure and some others; about 7.9% of the full set was active somewhere. Calls come from the whole dose curve; as a rule, active = well fitted curve in the direction sought with a large enough effect; inconclusive = small, poorly fitted or top-dose-only effect, or another doubt; inactive = no such curve, though single readings can be large; an effect the other way counts as inactive or inconclusive.
SMILES,KB-V1 MDR tox,KB-3-1 cytotox,SW480 rereplic,MCF10A rereplic,HT1080 IDH1KD tx,HT1080-NT tox
CC[n+]1c(/C=C/c2ccc(N(C)C)cc2)ccc2ccccc21,u,u,n,n,10.3µM,10.3µM
CCn1c(O)c(/C=C2\C=NN=C2c2ccc(C)cc2)sc1=S,n,n,n,u,n,n
COc1ccc(N2CCN(C(c3ccccc3)c3nnc(-c4ccccc4Cl)o3)CC2)cc1 (centres undefined),n,n,x,x,x,x
COc1cc(-c2nc3cc(C)ccn3c2NC2CCCCC2)ccc1-c1ccc(C(C)=O)cc1,n,n,u,u,u,n
CN(C(=O)COC(=O)CNC(=O)C1CCCCC1)c1ccccc1,u,n,20.6µM,n,n,n[9.24 µM]
CN(C)CCOC1(Cc2ccc(F)cc2)CCC(C(C)(C)C)CC1 (centres undefined),16µM,n,n,n,n,n
COc1ccc(C(=O)Nc2ccc(Oc3ncnc4sc(-c5ccccc5)cc34)cc2)cc1OC,n,n,x,3.3µM,n,n
Cc1cccn2c(=O)cc(COc3cccc(NC(=O)c4cccc(Cl)c4)c3)nc12,n,n,x,x,x,x
CCCCCN1CSC(=S)N(Cc2ccccc2)C1,u,u,u,u,n,n
COc1ccc(CCN(C)c2ccc(S(=O)(=O)N3CCCC3)cc2[N+](=O)[O-])cc1OC,2.6µM,u,n,u,n,n
c1ccc(-[n+]2nc(Nc3cccc4ccccc34)sc2-c2c3ccccc3cc3ccccc23)cc1,n,n,n[9.22 µM],n,8.2µM,3.7µM
CCOC(=O)C(CC)/C(C)=N\NC(=O)c1ccccc1O (centres undefined),2.06µM,u,u,u,16.4µM,u
O=C(Nc1cc(S(=O)(=O)N2CCCCC2)ccc1Cl)c1ccccc1NS(=O)(=O)c1ccc(F)cc1,u,4.6µM,u,u,u,0.58µM
COC(=O)C1C2CC3c4[nH]c5cc(OC)ccc5c4CCN3CC2CC(OC(=O)CC(C)=O)C1OC (centres undefined),n,n,u,u,u,n
CCOc1cc(C2C(C#N)=C(N)OC(C)=C2C(C)=O)c(Br)c(Br)c1OC(C)C (centres undefined),15µM,u,8.2µM,16µM,15µM,7.3µM
Cc1ccc(S(=O)(=O)[N-]c2nc3ccccc3nc2-n2cc[n+](CCC(C)C)c2)cc1,n,n,n,n,n,n
COc1cc2c(cc1NCc1ccccn1)oc1ccccc12,n,n,n,23µM,n,n
Cc1cccc(OCC(=O)Nc2ccc(N3CCN(C(=O)c4ccco4)CC3)cc2)c1C,n,n,n,n,n,n
CCCCNCCOCCOc1ccccc1-c1ccccc1,18µM,n,u,n,n,n
CC1CCCN(C(=O)c2ccc3ncsc3c2)C1 (centres undefined),n,n,3.66µM,n,n,n
Cn1c(=O)oc2cc(S(=O)(=O)N3CCCC(C(=O)NCc4ccc(F)cc4)C3)ccc21 (centres undefined),n,n,x,x,x,x
COc1cc(C)c(/C=C/C(C)=C/C=C/C(C)=C/C(=O)O)c(C)c1C,n,n,n,8.2µM,n,n
CCc1cccc(C)c1NC(=S)NCC1CCN(c2ccc(OC)cc2)C1 (centres undefined),n,n,u,n,u,u
COc1ccc(S(=O)(=O)N2CCCC(C(=O)Nc3cccnc3)C2)cc1Cl (centres undefined),u,16µM,n[9.22 µM],u,u,n
Fc1ccc(-n2ncc3c(N4CCN(c5ccccc5F)CC4)ncnc32)cc1,n,u,x,x,x,x
SMILES,KB-V1 MDR tox,KB-3-1 cytotox,SW480 rereplic,MCF10A rereplic,HT1080 IDH1KD tx,HT1080-NT tox
CCCCCc1ccc(S(=O)(=O)NCCc2ccncc2)cc1,3.3µM,u,n,n,u,n
COc1ccc(-c2csc(N(CCCN(C)C)C(=O)c3ccc(C)cc3)n2)cc1,n,n,n,n,u,u
CCOC(=O)c1sc(Nc2nc3c(F)cccc3s2)cc1C,n,n,u,20.6µM,n,u
CC(C)NC(=O)C1C(c2ccccc2)=Nc2ccccc2N1C(=O)c1cc(Cl)cc(Cl)c1 (centres undefined),u,n,x,x,16µM,16µM
CCc1nn2c(=O)cc(COC(=O)c3ccco3)nc2s1,u,n,x,x,x,x
CN(C)c1nc(-c2cn(CCC#N)c3ccccc23)cs1,n,n,n,n,26µM,u
C=CCn1c(CCNC(=O)c2cccs2)nnc1SCC(=O)c1ccc(Cl)cc1,n,n,u,26µM,u,u
CC(C)c1ccc(/C=C/c2[nH]c(=O)[nH]c(=O)c2[N+](=O)[O-])cc1,n,n,n,18µM,u,n
O=C(Nc1cccc(OC(F)(F)F)c1)C1Cc2c(-c3ccc4c(c3)OCO4)ccnc2O1 (centres undefined),n,n,x,x,23µM,u
Cc1c(Cc2ccccc2)c(=O)n2c([nH]c3ccccc32)c1C#N,13µM,u,n,n,u,21µM
Cc1cccc(-n2cc(-c3ccccc3)nc2SCC(=O)Nc2ccccc2Cl)c1,n,n,x,x,x,x
CCOC(=O)C(C)(C)N(Cc1ccc(C)cc1)S(=O)(=O)c1ccc(Cl)c([N+](=O)[O-])c1,n,n,u,12µM,u,u
CCCCC(=O)Nc1ccc2nc(SCC(=O)N3CCc4ccccc43)sc2c1,n,n,x,x,x,x
CCN(CC)c1cc(C)c2cc(NC(=O)c3cccc(F)c3)ccc2n1,u,n,x,x,x,x
COc1ccc(C)cc1Nc1n[n+](-c2ccccc2)c(-c2c(OC)ccc3ccccc23)s1,u,18µM,n[9.22 µM],u,u,u
CCOC(=O)c1ccccc1NC(=O)Cn1c(=O)n(CCC(=O)NCc2ccccc2OC)c(=O)c2ccccc21,n,n,x,x,x,x
COc1ccc(NC(=O)N(C)[C@H]2C[C@H]3c4[nH]c5ccccc5c4CCN3C[C@H]2[C@H](C)O)cc1,n,n,x,x,u,u
CCCN(CCC)S(=O)(=O)c1ccc(C(=O)Nc2nnc(CSC)o2)cc1,7.31µM,6.51µM,n,u,u,u
Cc1ccc(NC(=O)c2cc(S(=O)(=O)Nc3ccc(C)cc3)cs2)cc1,4.1µM,u,u,n,n,n
O=C(Nc1ccc(Cl)c(-c2nc3ccccc3o2)c1)c1cccc2c(Cl)cccc12,n,n,x,x,x,x
COc1ccc(N(C(=O)C(C)C)S(=O)(=O)c2ccc(Cl)cc2)cc1,18.4µM,n,n,n,u,n
Cc1cc(C(=O)N2CCN(c3ccccc3O)CC2)c(C)o1,n,n,n,n,n,n
CCCCCCCCCCCCCCCC[n+]1ccc(C)c2ccccc21,13µM,3.7µM,x,x,x,x
CC(=O)N1CC(C)Sc2ccc(S(=O)(=O)NCc3ccc(Cl)cc3)cc21 (centres undefined),n,23µM,u,n,n,n
Cc1cc2c(cc1S(=O)(=O)NCc1ccc(F)cc1)OCC(=O)N2,n,n,x,x,x,x
Cc1ccc(NC(=O)C2CCN(S(=O)(=O)c3ccc4c(c3)CC(C)N4C(=O)C3CCC3)CC2)nc1 (centres undefined),u,u,n,n,u,n
CCc1ccccc1Nc1sc(C(=O)c2cccc(OC)c2)c(N)c1S(=O)(=O)c1ccccc1,n,u,x,x,x,x

# Compound activity (PubChem)
